Measured values as given in the supplement of paper PMC7411054.
Where a name gives a salt, the structure may show the parent alone.

tested on: WPMY1-CANX-COX4; test: lowest phenotypically active concentration; higher = less potent; conditions: treatment time: 24 h
In short: (§1)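 Four wells per concentration (0.3, 1, 3 or 9 µM) were treated for 24 h in each of fifteen gene-edited reporter lines from A549, HepG2 and WPMY1 cells, then imaged live. After normalising live-cell features to solvent control wells, deviation was defined as ≥3 of 4 wells lying past the 95th percentile of control Euclidean distances. Reproducibility was defined as a median replicate Pearson correlation above the 95th percentile of non-replicates. Both had to hold for phenotypic activity.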

Row | SMILES | lowest phenotypically active concentration [µM]
1 | CC[C@H]1CN2CC[C@H]1C[C@@H]2[C@@H](O)c1ccnc2ccc(OC)cc12 [Hydroquinidine HCl] | 9
2 | C[C@@]1(CO)[C@H](O)CC[C@@]2(C)[C@H]1CC[C@H]1C[C@@H]3C[C@@]12CC[C@]3(O)CO [Aphidicolin] | ≤ 0.3
3 | COC(=O)[C@@]1(O)C[C@H]2O[C@]1(C)n1c3ccccc3c3c4c(c5c6ccccc6n2c5c31)C(=O)NC4 | ≤ 0.3
4 | CC[C@@H]1C=CC=CC[C@H](C)[C@@H](O)[C@](C)(O)C(=O)[C@H](C)[C@@H](O)[C@H](C)C(=O)[C@H](C)[C@@H](O)[C@H](C)C=CC(=O)O[C@H]2[C@@H](C)[C@@H](CC1)O[C@@]1(CC[C@@H](C)[C@@H](C[C@H](C)O)O1)[C@@H]2C [Oligomycin A] | 1
5 | CC(C)[C@@]1(NC(=O)[C@@H]2C[C@@H]3c4cccc5[nH]cc(c45)C[C@H]3N(C)C2)O[C@@]2(O)[C@@H]3CCCN3C(=O)[C@H](Cc3ccccc3)N2C1=O [Dihydroergocristine mesylate] | 9
6 | C[C@]12CC[C@H]3[C@@H](CC[C@]4(O)C[C@@H](O)CC[C@]34C=O)[C@@]1(O)CC[C@@H]2C1=CC(=O)OC1 [Strophanthidin] | ≤ 0.3
7 | C=C1[C@@H](O)C2C=CC[C@H](C)C(=O)[C@](C)(O)C=C[C@@H](OC(C)=O)[C@]23C(=O)N[C@H](Cc2ccccc2)[C@@H]3[C@@H]1C (some centres undefined) [Cytochalasin D] | ≤ 0.3
8 | COc1ccc(C[C@H]2NC[C@H](O)[C@H]2OC(C)=O)cc1 [Anisomycin] | ≤ 0.3
9 | C[C@@H]1CC[C@H]2[C@@H](C)C(=O)O[C@@H]3O[C@@]4(C)CC[C@@H]1[C@]32OO4 [Artemisinin] | ≤ 0.3
10 | O=C1NC(=O)c2c1c1c3ccccc3n3c1c1c2c2ccccc2n1C1CCC3O1 | 9
11 | Cc1sc2c(c1C)C(c1ccc(Cl)cc1)=N[C@@H](CC(=O)OC(C)(C)C)c1nnc(C)n1-2 | ≤ 0.3
12 | C[C@@]12C(=O)OC(=O)[C@]1(C)[C@H]1CC[C@@H]2O1 [Cantharidin] | 9
13 | COc1cc2c(c(OC)c1OC)-c1ccc(OC)c(=O)cc1[C@@H](NC(C)=O)CC2 [colchicine] | ≤ 0.3
14 | N#CC(C#N)=NNc1cccc(Cl)c1 | 9
15 | O=C(NCCN1CCC2(CC1)C(=O)NCN2c1cccc(F)c1)c1ccc(F)c(F)c1 [ML 298 hydrochloride] | 9
16 | CCn1cnc2c(Nc3cccc(Cl)c3)nc(N[C@H]3CCCC[C@H]3N)nc21 | 1
17 | O=C(Nc1ccncc1)C(=O)c1cn(Cc2ccc(Cl)cc2)c2ccccc12 [Indibulin] | 3
18 | CC[C@@H](C(=O)[C@@H](C)[C@@H](O)[C@H](C)[C@@H]1O[C@@H]([C@@H](CC)C(=O)O)CC[C@@H]1C)[C@H]1O[C@]2(C=C[C@@H](O)[C@]3(CC[C@@](C)([C@H]4CC[C@](O)(CC)[C@H](C)O4)O3)O2)[C@H](C)C[C@@H]1C [Salinomycin Sodium] | ≤ 0.3
19 | CN1C[C@H](C(=O)N[C@]2(C)O[C@@]3(O)[C@@H]4CCCN4C(=O)[C@H](Cc4ccccc4)N3C2=O)C=C2c3cccc4[nH]cc(c34)C[C@H]21 [ergotamine] | 3
20 | C[C@H](CCC(=O)O)C[C@H](C)C[C@H](C)C(=O)/C=C(\O)[C@H](C)C[C@H](C)C/C=C/[C@@H](C)[C@@H](O)[C@@H](C)[C@@H](O)C[C@@H]1CC[C@@](C)([C@H]2CC[C@@](C)([C@@H](C)O)O2)O1 [Ionomycin free acid] | 9
21 | N#CC(C#N)=NNc1ccc(OC(F)(F)F)cc1 | 3
22 | COC1=CC(C)=C[C@@H](C)[C@@H](O)[C@@H](C)CC(C)=CC=C[C@H](OC)[C@@H]([C@@H](C)[C@@H](O)[C@H](C)[C@@]2(O)C[C@@H](O)[C@H](C)[C@@H](C(C)C)O2)OC1=O [Bafilomycin A1] | 3
23 | COc1cc([C@@H]2c3cc4c(cc3[C@H](O)[C@H]3COC(=O)[C@H]23)OCO4)cc(OC)c1OC [Podophyllotoxin] | ≤ 0.3
24 | CC[C@]12C=CCN3CC[C@]4(C(=C(C(=O)OC)C1)Nc1ccccc14)[C@@H]32 [Tabersonine dichlorhydrate] | 9

tested on: WPMY1-GM130-SQSTM1; test: as above; conditions: treatment time: 24 h
In short: as §1

Row | SMILES | lowest phenotypically active concentration [µM]
25 | C[C@@]1(CO)[C@H](O)CC[C@@]2(C)[C@H]1CC[C@H]1C[C@@H]3C[C@@]12CC[C@]3(O)CO [Aphidicolin] | ≤ 0.3
26 | COC(=O)[C@@]1(O)C[C@H]2O[C@]1(C)n1c3ccccc3c3c4c(c5c6ccccc6n2c5c31)C(=O)NC4 | ≤ 0.3
27 | CC(C)[C@@]1(NC(=O)[C@@H]2C[C@@H]3c4cccc5[nH]cc(c45)C[C@H]3N(C)C2)O[C@@]2(O)[C@@H]3CCCN3C(=O)[C@H](Cc3ccccc3)N2C1=O [Dihydroergocristine mesylate] | 9
28 | C[C@]12CC[C@H]3[C@@H](CC[C@]4(O)C[C@@H](O)CC[C@]34C=O)[C@@]1(O)CC[C@@H]2C1=CC(=O)OC1 [Strophanthidin] | ≤ 0.3
29 | C=C1[C@@H](O)C2C=CC[C@H](C)C(=O)[C@](C)(O)C=C[C@@H](OC(C)=O)[C@]23C(=O)N[C@H](Cc2ccccc2)[C@@H]3[C@@H]1C (some centres undefined) [Cytochalasin D] | ≤ 0.3
30 | COc1ccc(C[C@H]2NC[C@H](O)[C@H]2OC(C)=O)cc1 [Anisomycin] | ≤ 0.3
31 | C[C@@H]1CC[C@H]2[C@@H](C)C(=O)O[C@@H]3O[C@@]4(C)CC[C@@H]1[C@]32OO4 [Artemisinin] | ≤ 0.3
32 | O=C1NC(=O)c2c1c1c3ccccc3n3c1c1c2c2ccccc2n1C1CCC3O1 | ≤ 0.3
33 | Cc1sc2c(c1C)C(c1ccc(Cl)cc1)=N[C@@H](CC(=O)OC(C)(C)C)c1nnc(C)n1-2 | ≤ 0.3
34 | CN1C[C@H](C(=O)N[C@]2(C)O[C@@]3(O)[C@@H]4CCCN4C(=O)[C@H](Cc4ccccc4)N3C2=O)C[C@@H]2c3cccc4[nH]cc(c34)C[C@H]21.CN1C[C@H](C(=O)N[C@]2(C)O[C@@]3(O)[C@@H]4CCCN4C(=O)[C@H](Cc4ccccc4)N3C2=O)C[C@@H]2c3cccc4[nH]cc(c34)C[C@H]21 [dihydroergotamine] | 9
35 | C[C@@]12C(=O)OC(=O)[C@]1(C)[C@H]1CC[C@@H]2O1 [Cantharidin] | 3
36 | COc1cc2c(c(OC)c1OC)-c1ccc(OC)c(=O)cc1[C@@H](NC(C)=O)CC2 [colchicine] | ≤ 0.3
37 | CC(C)(O)[C@H]1O[C@H]2CC[C@@]3(C)[C@@](O)(CC[C@H]4Cc5c([nH]c6ccccc56)[C@@]43C)C2=CC1=O [paxilline] | 9
38 | N#CC(C#N)=NNc1cccc(Cl)c1 | 9
39 | O=C(NCCN1CCC2(CC1)C(=O)NCN2c1cccc(F)c1)c1ccc(F)c(F)c1 [ML 298 hydrochloride] | 9
40 | CC(C)(N)Cc1ccccc1 [phentermine] | 9
41 | CCn1cnc2c(Nc3cccc(Cl)c3)nc(N[C@H]3CCCC[C@H]3N)nc21 | 1
42 | O=C(Nc1ccncc1)C(=O)c1cn(Cc2ccc(Cl)cc2)c2ccccc12 [Indibulin] | ≤ 0.3
43 | CC[C@@H](C(=O)[C@@H](C)[C@@H](O)[C@H](C)[C@@H]1O[C@@H]([C@@H](CC)C(=O)O)CC[C@@H]1C)[C@H]1O[C@]2(C=C[C@@H](O)[C@]3(CC[C@@](C)([C@H]4CC[C@](O)(CC)[C@H](C)O4)O3)O2)[C@H](C)C[C@@H]1C [Salinomycin Sodium] | ≤ 0.3
44 | CN1C[C@H](C(=O)N[C@]2(C)O[C@@]3(O)[C@@H]4CCCN4C(=O)[C@H](Cc4ccccc4)N3C2=O)C=C2c3cccc4[nH]cc(c34)C[C@H]21 [ergotamine] | 3
45 | C[C@H](CCC(=O)O)C[C@H](C)C[C@H](C)C(=O)/C=C(\O)[C@H](C)C[C@H](C)C/C=C/[C@@H](C)[C@@H](O)[C@@H](C)[C@@H](O)C[C@@H]1CC[C@@](C)([C@H]2CC[C@@](C)([C@@H](C)O)O2)O1 [Ionomycin free acid] | 9
46 | N#CC(C#N)=NNc1ccc(OC(F)(F)F)cc1 | 9
47 | COC1=CC(C)=C[C@@H](C)[C@@H](O)[C@@H](C)CC(C)=CC=C[C@H](OC)[C@@H]([C@@H](C)[C@@H](O)[C@H](C)[C@@]2(O)C[C@@H](O)[C@H](C)[C@@H](C(C)C)O2)OC1=O [Bafilomycin A1] | 1
48 | COc1cc([C@@H]2c3cc4c(cc3[C@H](O)[C@H]3COC(=O)[C@H]23)OCO4)cc(OC)c1OC [Podophyllotoxin] | ≤ 0.3
49 | CC[C@]12C=CCN3CC[C@]4(C(=C(C(=O)OC)C1)Nc1ccccc14)[C@@H]32 [Tabersonine dichlorhydrate] | 9
